“And” between values parts separate entries of the source, which are not always exact repeats. Equal entries are not always repeated. Screen size: about 5,500 compounds; about 2,000 (36%) were called active. Another 18% or so got no clear call; they are omitted. No stated cut-off is given here; in the data, active means normalized growth mostly below about 0.91 (no sharp cut-off); inconclusive means no clear call, values can overlap the other calls; inactive means mostly above about 0.92. The list shows a part of the results.
Assay: chemical genetic growth profiling, strain panel (AID 1159580);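 further: tested at 20 µM; growth read once vehicle control cultures reached saturation at 30 °C; 1 = growth at the plate median or of vehicle wells; lower values mean less growth of the strain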
Settings: S. cerevisiae deletion strains, growth OD
[1] = locus YGR229C, strain SMI1, hits give low values
[2] = locus YNL322C, strain KRE1, hits give low values

Measured: normalized growth

CO/N=C(\C(=O)N[C@@H]1C(=O)N2C(C(=O)O)=C(COC(C)=O)CS[C@H]12)c1csc(N)n1
inactive: locus YAL021C, strain ccr4, hits give low values 0.961 | locus YAL026C, strain drs2, hits give low values 0.983 | locus YAL030W, strain snc1, hits give low values 0.983 | locus YBL061C, strain skt5, hits give low values 0.993 | locus YBR009C, strain hhf1, hits give low values 0.973 | locus YBR021W, strain FUR4, hits give low values 1 | locus YBR023C, strain chs3, hits give low values 1.02 | locus YBR171W, strain sec66, hits give low values 0.993 | locus YBR229C, strain ROT2, hits give low values 0.954 | locus YBR231C, strain swc5, hits give low values 0.975 | locus YBR279W, strain paf1, hits give low values 1 | locus YCL011C, strain gbp2, hits give low values 0.954 | locus YCL016C, strain dcc1, hits give low values 0.961 | locus YCL029C, strain bik1, hits give low values 0.998 | locus YCL061C, strain MRC1, hits give low values 0.964 | locus YCL069W, strain vba3, hits give low values 0.995 | locus YCR088W, strain abp1, hits give low values 0.985 | locus YDL005C, strain med2, hits give low values 0.992 | locus YDL035C, strain GPR1, hits give low values 0.959 | locus YDL040C, strain nat1, hits give low values 0.989 | locus YDL074C, strain BRE1, hits give low values 1.02 | locus YDL101C, strain DUN1, hits give low values 0.99 | locus YDL185W, strain tfp1, hits give low values 0.965 | locus YDL192W, strain arf1, hits give low values 0.982 | locus YDR001C, strain nth1, hits give low values 0.976 | locus YDR069C, strain doa4, hits give low values 0.996 | locus YDR101C, strain arx1, hits give low values 0.975 | locus YDR137W, strain rgp1, hits give low values 0.938 | locus YDR159W, strain sac3, hits give low values 0.985 | locus YDR162C, strain NBP2, hits give low values 0.954 | locus YDR195W, strain ref2 0.989 | locus YDR297W, strain sur2, hits give low values 0.986 | locus YDR318W, strain mcm21, hits give low values 0.996 | locus YDR334W, strain swr1, hits give low values 0.976 | locus YDR335W, strain msn5, hits give low values 0.992 | locus YDR388W, hits give low values 0.992 | locus YDR392W, strain spt3, hits give low values 0.896 | locus YDR502C, strain sam2, hits give low values 1 | locus YEL003W, strain gim4, hits give low values 1.02 | locus YEL037C, strain rad23, hits give low values 0.991 | locus YEL061C, strain CIN8 (second series), hits give low values 0.989 | locus YEL061C, strain CIN8, hits give low values 0.995 | locus YER015W, strain faa2, hits give low values 0.979 | locus YER016W, strain bim1, hits give low values 0.99 | locus YER110C, hits give low values 0.992 | locus YER111C, strain swi4, hits give low values 1 | locus YER155C, strain BEM2 (second series), hits give low values 0.965 | locus YER155C, strain BEM2, hits give low values 1 | locus YER167W, strain BCK2, hits give low values 1.02 | locus YFR010W, strain ubp6, hits give low values 0.97 | locus YGL078C, strain dbp3, hits give low values 0.998 | locus YGL086W, strain mad1, hits give low values 0.984 | locus YGL167C, strain pmr1, hits give low values 1.01 | locus YGL173C, strain kem1, hits give low values 1.01 | locus YGL227W, strain vid30, hits give low values 0.993 | locus YGL240W, strain doc1, hits give low values 0.996 | locus YGL248W, strain PDE1, hits give low values 1.02 | locus YGL253W, strain hxk2, hits give low values 1 | locus YGR135W, strain pre9, hits give low values 1.05 | [1] 0.979 | locus YGR252W, strain gcn5, hits give low values 1.05 | locus YHR013C, strain ard1, hits give low values 0.94 | locus YHR027C, strain rpn1, hits give low values 0.987 | locus YHR030C, strain SLT2, hits give low values 0.988 and 1.01 | locus YHR079C, strain IRE1 (second series), hits give low values 0.998 | locus YHR079C, strain IRE1, hits give low values 0.992 | locus YHR094C, strain hxt1, hits give low values 0.994 | locus YHR129C, strain ARP1, hits give low values 0.99 | locus YHR142W, strain chs7, hits give low values 0.993 | locus YHR200W, strain rpn10, hits give low values 0.981 | locus YIL066C, strain RNR3, hits give low values 0.976 | locus YIL073C, strain SPO22, hits give low values 1.06 | locus YIL125W, strain kgd1, hits give low values 0.986 | locus YIR030C, strain dcg1, hits give low values 0.996 | locus YJL092W, strain hpr5, hits give low values 0.974 | locus YJL095W, strain BCK1 (second series), hits give low values 0.97 | locus YJL095W, strain BCK1, hits give low values 1.06 and 0.972 | locus YJL115W, strain asf1, hits give low values 0.968 | locus YJL129C, strain trk1, hits give low values 0.989 | locus YJL134W, strain LCB3, hits give low values 0.989 | locus YJL154C, strain vps35, hits give low values 0.968 | locus YJL164C, strain tpk1, hits give low values 0.975 | locus YJL166W, strain qcr8, hits give low values 1.01 | locus YJL168C, strain set2, hits give low values 0.991 | locus YJL187C, strain SWE1 (second series), hits give low values 1.01 | locus YJL187C, strain SWE1, hits give low values 0.984 | locus YJR043C, strain POL32, hits give low values 0.958 | locus YJR066W, strain TOR1, hits give low values 0.983 | locus YKL009W, strain mrt4, hits give low values 1.03 | locus YKL068W, hits give low values 0.986 | locus YKL085W, strain MDH1 (second series), hits give low values 0.994 | locus YKL085W, strain MDH1, hits give low values 0.994 | locus YKL160W, strain elf1, hits give low values 1.02 | locus YKL190W, strain CNB1, hits give low values 1 | locus YKR001C, strain vps1, hits give low values 0.992 | locus YKR026C, strain gcn3, hits give low values 0.964 | locus YKR091W, strain srl3, hits give low values 0.962 | locus YLL001W, strain dnm1, hits give low values 1.01 | locus YLL026W, hits give low values 0.996 | locus YLL041C, strain sdh2, hits give low values 1 | locus YLR027C, strain aat2, hits give low values 0.977 | locus YLR039C, strain RIC1, hits give low values 0.993 | locus YLR058C, strain SHM2, hits give low values 0.986 | locus YLR102C, strain apc9, hits give low values 0.997 | locus YLR113W, strain HOG1, hits give low values 0.99 | locus YLR221C, strain rsa3, hits give low values 1 | locus YLR258W, strain gsy2, hits give low values 0.974 | locus YLR262C, strain YPT6 (second series), hits give low values 1 | locus YLR262C, strain YPT6, hits give low values 0.954 | locus YLR268W, strain sec22, hits give low values 0.973 | locus YLR320W, strain mms22, hits give low values 0.96 | locus YLR330W, strain CHS5, hits give low values 0.988 | locus YLR342W, strain FKS1 (second series), hits give low values 0.995 | locus YLR342W, strain FKS1, hits give low values 0.994 | locus YLR357W, strain rsc2, hits give low values 1.03 | locus YLR370C, strain arc18, hits give low values 0.994 | locus YLR371W, strain rom2, hits give low values 0.994 | locus YLR384C, strain iki3, hits give low values 0.983 | locus YLR418C, strain cdc73, hits give low values 1.01 | locus YML016C, strain PPZ1, hits give low values 0.993 | locus YML032C, strain rad52, hits give low values 0.993 | locus YML120C, strain ndi1, hits give low values 0.989 | locus YML124C, strain tub3, hits give low values 0.993 | locus YMR058W, strain fet3, hits give low values 0.99 | locus YMR078C, strain ctf18, hits give low values 0.98 | locus YMR125W, strain sto1, hits give low values 1.02 | locus YMR129W, hits give low values 0.968 | locus YMR205C, strain PFK2, hits give low values 1 | locus YMR223W, strain ubp8, hits give low values 1.03 | locus YMR231W, strain pep5, hits give low values 0.999 | locus YMR307W, strain GAS1, hits give low values 1 | locus YNL067W, strain RPL9B, hits give low values 1.01 | locus YNL071W, strain lat1, hits give low values 0.989 | locus YNL128W, strain TEP1, hits give low values 0.996 | locus YNL183C, strain NPR1, hits give low values 0.91 | locus YNL209W, strain ssb2, hits give low values 0.99 | locus YNL233W, strain BNI4, hits give low values 1.03 | locus YNL248C, strain rpa49, hits give low values 0.977 | locus YNL250W, strain rad50, hits give low values 1.01 | locus YNL271C, strain bni1, hits give low values 1.01 | locus YNL298W, strain CLA4, hits give low values 0.989 | locus YNL307C, strain MCK1, hits give low values 0.994 | locus YNL322C, strain KRE1 (second series), hits give low values 0.971 | [2] 1 | locus YNR049C, strain mso1, hits give low values 0.981 | locus YNR052C, strain pop2, hits give low values 0.992 | locus YOL006C, strain TOP1, hits give low values 1.15 | locus YOL012C, strain htz1 0.969 | locus YOL147C, strain pex11, hits give low values 1 | locus YOR001W, strain rrp6, hits give low values 1.01 | locus YOR061W, strain CKA2, hits give low values 0.976 | locus YOR069W, strain VPS5, hits give low values 0.988 | locus YOR070C, strain gyp1, hits give low values 0.995 | locus YOR080W, strain dia2, hits give low values 0.992 | locus YOR083W, strain WHI5, hits give low values 1.02 | locus YOR106W, strain vam3, hits give low values 0.997 | locus YOR136W, strain idh2, hits give low values 0.984 | locus YOR144C, strain elg1, hits give low values 0.99 | locus YOR184W, strain ser1, hits give low values 0.986 | locus YOR231W, strain MKK1, hits give low values 0.971 | locus YOR265W, strain rbl2, hits give low values 0.99 | locus YOR270C, strain vph1, hits give low values 1.05 | locus YOR290C, strain snf2, hits give low values 0.946 | locus YOR316C, strain cot1, hits give low values 0.984 | locus YPL051W, strain arl3, hits give low values 1.01 | locus YPL055C, strain LGE1, hits give low values 1.01 | locus YPL078C, strain atp4, hits give low values 0.968 | locus YPL106C, strain sse1, hits give low values 0.963 | locus YPL240C, strain hsp82, hits give low values 1.01 | locus YPL256C, strain CLN2, hits give low values 1 | locus YPR119W, strain clb2, hits give low values 0.991 | locus YPR141C, strain kar3, hits give low values 0.992 | locus YPR163C, strain tif3, hits give low values 0.988 | locus YPR167C, strain met16, hits give low values 0.998 | strain wtn01, hits give low values 0.999

CO/N=C(/C(=O)N[C@@H]1C(=O)N2C(C(=O)O)=C(COC(C)=O)CS[C@H]12)c1csc(N)n1
inactive: locus YAL013W, strain DEP1, hits give low values 1.01 | locus YAL040C, strain CLN3, hits give low values 1.02 | locus YDR363W, strain ESC2, hits give low values 1.01 | locus YER002W, strain NOP16, hits give low values 0.983 | [1] 1 | locus YMR263W, strain SAP30, hits give low values 0.965 | locus YNL153C, strain GIM3, hits give low values 1.07 | locus YNL175C, strain NOP13, hits give low values 1.01 | locus YNL197C, strain WHI3, hits give low values 1.01 | locus YNL224C, strain SQS1, hits give low values 0.99 | [2] 0.985 | locus YOR083W, strain WHI5 (second series), hits give low values 0.978 | locus YPL241C, strain CIN2, hits give low values 1

From PubChem BioAssay AID1159580 (chemical genetic matrix, 2015)
